PubChem BioAssay AID1794835 (Parasite Biology Lab, Institute for Biomedicine and …, 2023)
Among all 2,500 compounds or so, about 45 (2%) were called active. This is one part of a sample in which actives are shown more often than they occur. No stated cut-off is given here; in the data, active means inhibition mostly above about 45% (no sharp cut-off); inactive means mostly below about 37%.

Test: anti-Giardia activity of synthetic compounds – Compounds Australia Scaffold Library subset, 24/48 h, primary screen (AID 1794835);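 on inhibition: 0% = parasite counts in DMSO vehicle wells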
Settings: Giardia lamblia BRIS/91/HEPU/1279 trophozoite counts, imaging, at 10 µM
[1] = measured here: growth inhibition at 24 h, stronger effect = higher value

Compound: COCC(=O)N1CCC(Oc2ncccc2C(=O)N(C)C)CC1
- inhibition (stronger effect = higher value): 4.8% (inactive)

Compound: O=C(c1ccc(F)cc1)N1CCN(c2nc3cc(Br)ccc3n3cccc23)CC1
- inhibition: inactive

Compound: COc1cc(S(=O)(=O)N2CCN=C2Cc2ccccc2)c(OC)cc1Cl
- inhibition: inactive

Compound: O=C(c1ccc2nc[nH]c2c1)N1CCN(Cc2cccc(Cl)c2)CC1
- outcome: inactive
- inhibition [1]: 6%

Compound: CCCC(=O)Nc1nnc(S(=O)(=O)N(C)Cc2ccco2)s1
- inhibition: inactive

Compound: Cc1noc2ncc(C(=O)N3CCN(CCO)CC3)cc12
- inhibition: inactive

Compound: O=C(NC1CCCCC1)c1nc(Nc2ccccc2)c2ccccc2n1
- inhibition (stronger effect = higher value): 73.1% (active)
- inhibition [1]: 59.6%

Compound: O=C(c1nc(Nc2ccc(F)cc2)c2ccccc2n1)N1CCCCCC1
- inhibition: inactive

Compound: O=C(NC1CCCCC1)c1cc(-c2ccco2)nc2ccccc12
- inhibition (stronger effect = higher value): 20.8% (inactive)
- inhibition [1]: 17.2%

Compound: CCC(OC1CCCC1)C(=O)N1CCN(c2nccn2C)CC1 (configuration not stated)
- outcome: inactive
- inhibition [1]: 9.4%

Compound: CC(=O)Nc1cc(C(=O)NCCCN2CCC(C)CC2)ccc1S(=O)(=O)c1ccc(Cl)cc1
- inhibition (stronger effect = higher value): 23.9% (inactive)
- inhibition [1]: 5%

Compound: Cc1csc(-c2cc(S(=O)(=O)N3c4ccccc4CC3C)c(C)n2C)n1 (configuration not stated)
- inhibition (stronger effect = higher value): 63.6% (active)
- inhibition [1]: 22.6%

Compound: CCCNS(=O)(=O)c1cc(-c2nc(-c3cccc(Cl)c3)cs2)n(C)c1C
- inhibition (stronger effect = higher value): 32.9% (inactive)
- inhibition [1]: 21.9%

Compound: Cc1nn(Cc2csc(-c3ccsc3)n2)c(C)c1S(=O)(=O)N1CCc2ccccc21
- inhibition (stronger effect = higher value): 7.1% (inactive)
- inhibition [1]: 12.8%

Compound: CN(Cc1ccccc1)C(=O)c1cccc2c1CCN2C(=O)Nc1ccccc1
- outcome: inactive
- inhibition [1]: 2.8%

Compound: CCc1c(C2CCN(C(=O)C3COc4ccccc4O3)CC2)noc1N (configuration not stated)
- inhibition: inactive

Compound: Cc1ccc(NC(=O)N2CCCC(C)(C(=O)NCc3ccc(F)cc3)C2)cc1 (configuration not stated)
- inhibition: inactive

Compound: Cc1csc(-c2ccc(CNC(=O)c3cncc(Br)c3)cc2)n1
- inhibition: inactive

Compound: COc1ccc(C(=O)Nc2cc(-c3nc(C)cs3)sc2C)cc1OC
- inhibition (stronger effect = higher value): 27.2% (inactive)
- inhibition [1]: 11.4%

Compound: Cc1ccc(C(=O)Nc2cc(-c3nc(C)cs3)sc2C)cc1
- inhibition (stronger effect = higher value): 56.1% (active)
- inhibition [1]: 28%

Compound: O=C(c1cc(Cl)c[nH]1)N1CCCN(Cc2cscn2)CC1
- inhibition: inactive

Compound: Cc1noc2nc(-c3ccccc3F)cc(C(=O)N3CCCC3c3nnc4ccccn34)c12 (configuration not stated)
- inhibition: inactive

Compound: O=C1CCCc2cc(S(=O)(=O)N3CCN(c4ccccc4)CC3)ccc2N1
- inhibition (stronger effect = higher value): 19.1% (inactive)
- inhibition [1]: 8.5%

Compound: CC1(c2ccco2)NC(=O)N(Cc2cn(-c3ccccc3)nc2-c2ccccc2)C1=O (configuration not stated)
- inhibition: inactive

Compound: Cc1cc2[nH]c(C(=O)Nc3ccccc3C)c(CN3CCOCC3)c2s1
- inhibition (stronger effect = higher value): 97.7% (active)
- inhibition [1]: 94.7%

Compound: Cc1sc2cc(C(=O)NC(C)(C)C)[nH]c2c1CN1CCOCC1
- inhibition (stronger effect = higher value): 2.4% (inactive)
- inhibition [1]: 3%

Compound: COc1ccc(CNC(=O)c2[nH]c3cc(C)sc3c2CN2CCCC2)cc1
- inhibition (stronger effect = higher value): 35.5% (inactive)
- inhibition [1]: 10.1%

Compound: Cc1ccc(S(=O)(=O)N2CCc3nc(N4CCOCC4)[nH]c(=O)c3CC2)cc1C
- inhibition: inactive

Compound: Cc1cc(C)c(S(=O)(=O)N2CCN(C)c3ccccc32)c(C)c1
- inhibition: inactive

Compound: O=S(=O)(Cc1ccccc1)Nc1cccc(-c2nnc(Cc3ccc4c(c3)OCO4)o2)c1
- inhibition (stronger effect = higher value): 46.9% (active)
- inhibition [1]: 17.2%

Compound: CCc1nnc(-c2nnc(NCc3ccc4c(c3)OCO4)c3ccccc23)o1
- outcome: inactive
- inhibition [1]: 3%

Compound: CCOC(=O)c1ccc(S(=O)(=O)Nc2cccc(-c3nnc(-c4ccccc4)o3)c2)cc1
- inhibition (stronger effect = higher value): 2.3% (inactive)

Compound: c1cnc(N2CCN(c3ncnc4nc[nH]c34)CC2)nc1
- inhibition (stronger effect = higher value): 0.6% (inactive)

Compound: O=C(CN1C(=O)CCCc2ccccc21)NCCc1ccco1
- inhibition: inactive

Compound: CC1CN(C(=O)c2cc(C3CC3)nc3c2cnn3C(C)C)CC(C)O1 (configuration not stated)
- inhibition: inactive

Compound: Cc1cc(-c2cc(C(=O)Nc3ccc(N4CCN(C)CC4)nc3)c3cnn(C(C)C)c3n2)c(C)o1
- inhibition (stronger effect = higher value): 98.2% (active)
- inhibition [1]: 95.9%

Compound: Cc1cc(-c2cc(C(=O)Nc3c(C)n(C)n(-c4ccccc4)c3=O)c3cnn(C(C)C)c3n2)c(C)o1
- outcome: inactive
- inhibition [1]: 2%

Compound: NC(=O)c1nonc1N
- inhibition: inactive

Compound: Cc1ccc(CNC(=O)c2cc(-c3ccc(C)c(C)c3)n(C3CCS(=O)(=O)C3)n2)cc1 (configuration not stated)
- inhibition: inactive

Compound: Cn1cc2c(n1)c(=O)n(Cc1ccccc1)c(=O)n2CC(=O)Nc1ccc2c(c1)OCCO2
- inhibition: inactive

Compound: Cn1cc2c(n1)c(=O)n(Cc1ccccc1)c(=O)n2CC(=O)Nc1cccc(F)c1
- inhibition (stronger effect = higher value): 62.8% (active)
- inhibition [1]: 30.6%

Compound: Cc1nc2c(c(=O)n1CC(=O)Nc1cccc(F)c1)CCN(Cc1ccccc1)C2
- outcome: inactive
- inhibition [1]: 12%

Compound: Brc1ccc(-c2nc(-c3ccc4c(c3)ncn4C3CCCC3)no2)o1
- inhibition: inactive

Compound: Cc1ccccc1NC(=O)c1c(C)oc2ncnc(N3CCCCC3)c12
- inhibition (stronger effect = higher value): 15.9% (inactive)
- inhibition [1]: 14.5%

Compound: Cc1ccc(C(=O)N2CCN(S(=O)(=O)N3CCN(C)CC3)CC2)o1
- inhibition: inactive

Compound: COc1ccc(C(=O)N2c3ccccc3NC(=O)CC2C)cc1OC (configuration not stated)
- outcome: inactive
- inhibition [1]: 2.2%

Compound: COc1ccc(C)cc1N1C(=N)C(=C2Nc3ccccc3S2)C(c2ccccc2)C1=O (configuration not stated)
- inhibition (stronger effect = higher value): 96.7% (active)
- inhibition [1]: 90.2%

Compound: N=C1C(=C2Nc3ccccc3S2)CC(=O)N1C1CC1
- outcome: inactive
- inhibition [1]: 2.5%

Compound: CCN(CC)CCCN1C(=O)C(O)=C(C(=O)c2cc3cccc(OC)c3o2)C1c1ccncc1 (configuration not stated)
- inhibition: inactive

Compound: CCOc1cc(C)ccc1NC(=O)N1CCC12CCC2
- inhibition: inactive

Compound: CCn1cc(CN2CCCN(C(=O)c3cc(C4CC4)on3)CC2)cn1
- outcome: inactive
- inhibition [1]: 1.1%

Compound: CN1C(=O)c2cc(NC(=O)c3ccc4c(c3)OCO4)ccc2N2CCN=C12
- inhibition (stronger effect = higher value): 31.6% (inactive)
- inhibition [1]: 11.7%

Compound: Cc1ccc(C(=O)Nc2ccc3c(c2)Oc2ccccc2C(=O)N3C)cc1
- inhibition (stronger effect = higher value): 96.8% (active)
- inhibition [1]: 90.3%

Compound: CCOc1ccc(C(=O)Nc2ccc3c(c2)N(C(C)C)C(=O)c2ccccc2O3)cc1
- inhibition (stronger effect = higher value): 33.8% (inactive)
- inhibition [1]: 18.7%

Compound: O=C(NCc1cccc(F)c1)C1CCCN(c2nc3ccccc3n3cccc23)C1 (configuration not stated)
- outcome: inactive
- inhibition [1]: 2.2%

Compound: CNC(=O)N1C[C@@H](CN(C)C)[C@@H](C2CCN(Cc3ccccn3)CC2)C1
- inhibition: inactive

Compound: CCCCNC(=O)Cn1c(=O)c2c(C)cc(C)nc2n(-c2ccccc2)c1=O
- inhibition (stronger effect = higher value): 4.4% (inactive)

Compound: Cc1ccc(-n2c(=O)c3c(cnn3C)n(CC(=O)Nc3ccccc3C)c2=O)cc1
- inhibition (stronger effect = higher value): 76.9% (active)
- inhibition [1]: 53.9%

Compound: Cc1ccccc1NC(=O)Cn1ccc2sccc2c1=O
- inhibition (stronger effect = higher value): 19.9% (inactive)

Compound: COC(=O)c1ccc(C(=O)N2CCc3sccc3C2)s1
- inhibition: inactive

Compound: COc1cc(OC)c(C2=CCN(C(=O)c3ccc(C)s3)CC2)c(OC)c1
- inhibition (stronger effect = higher value): 59.3% (active)
- inhibition [1]: 23.1%

Compound: CC(=O)c1ccc(C(=O)N2CC=C(c3ccccc3)CC2)s1
- inhibition: inactive

Compound: CC(=O)N1c2ccc(S(=O)(=O)N3CCOCC3)cc2CC1C(=O)NCCN1CCOCC1 (configuration not stated)
- inhibition: inactive

Compound: COc1ccc(NC(=O)c2cncc(NS(=O)(=O)c3ccc(C)cc3)c2)cc1
- inhibition: inactive

Compound: COc1cc(NS(=O)(=O)c2ccc(C)cc2)cc2sc(NC(=O)c3ccccc3)nc12
- inhibition (stronger effect = higher value): 50% (active)
- inhibition [1]: 23.6%

Compound: CCC(=O)Nc1nc2c(OC)cc(NS(=O)(=O)c3cc(Cl)ccc3OC)cc2s1
- inhibition: inactive

Compound: COc1ccc(-c2noc(C3CCOCC3)n2)c(OC)c1
- inhibition: inactive

Compound: Cc1ccc2nc(-c3ccc(C)c(NC(=O)c4cccnc4)c3)[nH]c2c1
- inhibition (stronger effect = higher value): 8.2% (inactive)
- inhibition [1]: 2.9%

Compound: Cc1cnn(CC(C)NCc2nc(-c3ccccn3)no2)c1 (configuration not stated)
- inhibition (stronger effect = higher value): 19.9% (inactive)

Compound: Cc1ccc(-c2cc(C(=O)NCc3cn(C)nc3C)c3ccccc3n2)cc1C
- outcome: inactive
- inhibition [1]: 3%

Compound: COc1cccc(-n2nnc3c(=O)n(CC(=O)N4CCCC4)cnc32)c1
- inhibition: inactive

Compound: CCOC(=O)c1ccc(S(=O)(=O)N2CCN(C3CCOC3=O)CC2)o1 (configuration not stated)
- inhibition: inactive

Compound: CCN1CCN(c2ccc(-c3nc(-c4cccc(F)c4)no3)cn2)CC1
- inhibition (stronger effect = higher value): 48.2% (inactive)
- inhibition [1]: 31.4%

Compound: Cn1nccc1-c1cccc(-c2noc(-c3cccc(F)c3)n2)c1
- inhibition (stronger effect = higher value): 64.1% (active)
- inhibition [1]: 17.6%

Compound: O=S(=O)(c1cc(-c2nc(-c3cccc(F)c3)no2)cs1)N1CCCCC1
- inhibition: inactive

Compound: O=c1[nH]c(CN2CCC(c3nc4ccccc4o3)CC2)nc2ccsc12
- inhibition: inactive

Compound: CC(C)c1ccc(Nc2ncccc2S(=O)(=O)N2CCCC2)cc1
- inhibition (stronger effect = higher value): 57.5% (active)
- inhibition [1]: 27%

Compound: CC(C)c1ccc(NC(=O)c2ccc(F)c(S(=O)(=O)N3CCN(c4ccccc4)CC3)c2)cc1
- inhibition: inactive

Compound: CCOC(=O)c1cccc(Nc2ncccc2S(N)(=O)=O)c1
- inhibition (stronger effect = higher value): 35.4% (inactive)
- inhibition [1]: 14.6%

Compound: CC(=O)Nc1nsc(N2CCCC(C(=O)NCc3ccccc3Cl)C2)n1 (configuration not stated)
- inhibition (stronger effect = higher value): 5.9% (inactive)
- inhibition [1]: 4.9%

Compound: Cc1ccc2nc(-c3ccccc3)c(CN3CCN(C4CCS(=O)(=O)C4)CC3)n2c1 (configuration not stated)
- inhibition: inactive

Compound: O=S1(=O)CCC(n2cc(-c3cnn(-c4ccccc4)c3)cn2)C1 (configuration not stated)
- inhibition (stronger effect = higher value): 66.2% (active)
- inhibition [1]: 45.5%

Compound: O=C(c1cn2ccccc2n1)N1CCN(C2CCS(=O)(=O)C2)CC1 (configuration not stated)
- inhibition: inactive

Compound: O=C(c1ccc(F)cc1)N1CCc2[nH]nc(C(=O)N3CCN(c4ccc(F)cc4)CC3)c2C1
- inhibition (stronger effect = higher value): 0.9% (inactive)
- inhibition [1]: 2.4%

Compound: O=C(c1ccc2c(=O)n3c(nc2c1)CCCC3)N1CC=C(c2ccccc2)CC1
- inhibition: inactive

Compound: COc1ccccc1-c1cc(C(=O)Nc2sc(Nc3ccccc3)nc2C(N)=O)[nH]n1
- inhibition (stronger effect = higher value): 11.1% (inactive)
- inhibition [1]: 11.2%

Compound: Cc1cccc(C)c1NC(=O)c1cc(-c2ccccc2)nc2c1cnn2Cc1cccnc1
- inhibition (stronger effect = higher value): 17.5% (inactive)

Compound: Cn1cc(C(=O)c2ccccc2O)cc1-c1nc2ccccc2c(=O)[nH]1
- inhibition: inactive

Compound: CN(C)CCn1cc(C(=O)c2cc(Cl)ccc2O)cc1-c1nc2ccccc2c(=O)[nH]1
- inhibition (stronger effect = higher value): 85.8% (active)
- inhibition [1]: 45%

Compound: CN(C)CCCN1C(=O)C(=O)C(=C(O)c2cc(Cl)ccc2O)C1c1ccco1 (configuration not stated)
- inhibition (stronger effect = higher value): 14.6% (inactive)

Compound: Cc1noc(-c2nn(C)c3c2CN(S(=O)(=O)Cc2cccc(F)c2)CC3)n1
- inhibition (stronger effect = higher value): 14.3% (inactive)

Compound: O=C(CCc1ccc(Cl)cc1Cl)N1CCCC(c2ncn[nH]2)C1 (configuration not stated)
- inhibition (stronger effect = higher value): 0.4% (inactive)

Compound: CCCNC1=C(C(=O)Nc2ccc(F)cc2)S(=O)(=O)c2ccccc21
- inhibition (stronger effect = higher value): 46.5% (inactive)
- inhibition [1]: 21.9%

Compound: NC(=O)C1=C(Nc2ccccc2)c2ccccc2S1(=O)=O
- inhibition (stronger effect = higher value): 48.5% (active)
- inhibition [1]: 12.8%

Compound: CN(C)c1nc(N(C)C)nc(N2CC(=O)N(c3ccc(Cl)c(Cl)c3)C2=N)n1
- inhibition (stronger effect = higher value): 16% (inactive)
- inhibition [1]: 9.5%
